PubChem BioAssay
A number with no mark means an inactive call. No rule for the calls is given here.

molecular target: L-lactate dehydrogenase (Plasmodium falciparum (isolate CDC / Honduras)) (UniProt Q27743); test: PfLDH activity inhibition – cell lysate, 3D7 strain, counter-screen for P. falciparum growth inhibition project (AID 2304);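 also: 0% = vehicle and 100% = reference inhibitor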; settings: P. falciparum 3D7 crude extract, LDH APAD/NBT absorbance; at 2 µM; active compounds read high
Sequence (Q27743 whole entry, looked up): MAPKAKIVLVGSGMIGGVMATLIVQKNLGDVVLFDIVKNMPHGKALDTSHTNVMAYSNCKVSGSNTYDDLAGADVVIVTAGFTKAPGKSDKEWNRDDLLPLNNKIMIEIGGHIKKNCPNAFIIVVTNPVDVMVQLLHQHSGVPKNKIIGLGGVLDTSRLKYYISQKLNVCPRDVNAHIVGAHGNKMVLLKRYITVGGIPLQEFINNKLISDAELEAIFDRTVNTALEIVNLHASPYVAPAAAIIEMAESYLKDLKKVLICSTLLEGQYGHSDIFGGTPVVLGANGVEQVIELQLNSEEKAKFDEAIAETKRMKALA

**Q.** `Cc1cccc2[nH]c(-c3cccc(-c4cccc(CN5CCN(c6ccc(C#N)cn6)CC5)c4)c3)nc12` was tested. Which inhibition did it give?
**A.** -5%

**Q.** For `C[C@H](Cc1ccc(OCCCCCCOc2ccc(C[C@@H](C)NC[C@H](O)c3cccc(Cl)c3)cc2)cc1)NC[C@H](O)c1cccc(Cl)c1`, which inhibition is on record?
**A.** 3%

**Q.** For `COc1ccc(-n2ccnc2SCC(=O)Nc2cc(Cl)ccc2OC)c(OC)c1`, which inhibition is on record?
**A.** -8%

**Q.** For `COc1ccccc1C1CCN(CCCCNC(=O)c2ccc(NC(=O)c3ccc(Cl)cc3)cc2)CC1`, which inhibition is on record?
**A.** 6%

**Q.** How did the inhibition turn out when `COc1ccccc1CNc1ncc(-c2ccsc2)c(-c2nccs2)n1` was run?
**A.** 2%

**Q.** `COc1ccc2c(NN=Cc3ccc(N(C)C)cc3)ccnc2c1` was tested. Which inhibition did it give?
**A.** -1%

**Q.** How did the inhibition turn out when `NC1CCCN(Cc2cccc(-c3ccc(-c4nc5ccccc5[nH]4)s3)c2)C1` (stereo not given) was run?
**A.** -2%

**Q.** With `COc1cc2c(cc1C(F)(F)F)N(C(=O)Nc1cc(OC(F)(F)F)cc(-c3cccnc3)c1)CC2` as the molecule, how does the inhibition read?
**A.** -3%

**Q.** `O=C(Cc1cnc[nH]1)Nc1ccc(-c2cccc(-c3nc4ccc(C(F)(F)F)cc4[nH]3)c2)cc1` was tested. Which inhibition did it give?
**A.** -8%

**Q.** With `CCCOc1ccc(CCCON2C(N)=NC(N)=NC2(C)C)cc1` as the molecule, how does the inhibition read?
**A.** 0%

**Q.** With `CC(C)(C)NCCN(Cc1ccc(-c2ccc(C(F)(F)F)cc2)cc1)C(=O)Cn1c(CCc2cccc(F)c2F)nc(=O)c2ccccc21` as the molecule, how does the inhibition read?
**A.** -4%

**Q.** With `CC1(C)N=C(N)N=C(N)N1OCCNCc1ccc(Cl)cc1` as the molecule, how does the inhibition read?
**A.** -5%

**Q.** With `Cc1ccc(C2=NNC3(S2)C(=O)Nc2ccc(C)cc23)cc1` (stereo not given) as the molecule, how does the inhibition read?
**A.** 6%

**Q.** How did the inhibition turn out when `CCc1ccc(N2C(=O)C3C(Cc4ccc(OC(C)(C)C)cc4)NC4(C(=O)N(Cc5ccccc5)c5ccc(F)cc54)C3C2=O)cc1` (stereo not given) was run?
**A.** -10%

**Q.** For `CCNc1cc(C(=O)N[C@@H](Cc2ccc(Cl)cc2)[C@H](O)CNC2CCCCC2)cc(N2CCCCS2(=O)=O)c1`, which inhibition is on record?
**A.** -1%

**Q.** With `CC(C)[C@H](NC(=O)NC1CCC(CCN2[C@@H]3CC[C@H]2CC(OC(=O)C(CO)c2ccccc2)C3)CC1)C(O)(c1ccccc1)c1ccccc1` (stereo not given in full) as the molecule, how does the inhibition read?
**A.** 1%

**Q.** With `CC(C)N1CCC(N(Cc2ccc(-c3ccc(C(F)(F)F)cc3)cc2)C(=O)Cn2c(CCc3cccc(F)c3F)cc(=O)c3c2CCC3)CC1` as the molecule, how does the inhibition read?
**A.** -7%

**Q.** How did the inhibition turn out when `c1ccc(Nc2nc(-c3ccccn3)cs2)nc1` was run?
**A.** 2%

**Q.** Which inhibition does the source give for `CCOC(=O)NC1=NC(C)(C)N(OCc2ccc(Cl)c(Cl)c2)C(N)=N1` here?
**A.** -5%

**Q.** `CCn1c(SCC(=O)Nc2cc(C(F)(F)F)ccc2Cl)nc2ccccc2c1=O` was tested. Which inhibition did it give?
**A.** 3%

**Q.** Which inhibition does the source give for `COc1cc(NC(=O)/C=C/c2cccc3ccoc23)ccc1OCCN(C(C)C)C(C)C` here?
**A.** 2%

**Q.** How did the inhibition turn out when `COc1ccc(OCCCN2CCN(CC(c3ccc(F)cc3)N3CCN(C(C)C)CC3)CC2)c2ccccc12` (stereo not given) was run?
**A.** -1%

**Q.** `Cc1cccc(Nc2nccc(NCC(O)c3cccc(C(F)(F)F)c3)n2)c1` (stereo not given) was tested. Which inhibition did it give?
**A.** -2%

**Q.** With `Cc1cccc2[nH]c(-c3ccc(-c4ccc(NC(=O)C(=O)c5cccn5C)cc4)cc3)nc12` as the molecule, how does the inhibition read?
**A.** 8%

**Q.** Which inhibition does the source give for `CC(C)NCc1ccc(-c2cccc(-c3nc4ccccc4[nH]3)c2)cc1` here?
**A.** 0%

**Q.** How did the inhibition turn out when `Cc1cccc2[nH]c(-c3ccc(-c4cccc(CN5CCN(c6ccncc6)CC5)c4)cc3)nc12` was run?
**A.** 7%

**Q.** For `CC(C)CN1CCCN(Cc2cccc(NC(=O)c3cc4ccccc4s3)c2)CC1`, which inhibition is on record?
**A.** 0%

**Q.** For `Cc1cc(NCCCCCCN)nc(Nc2ccc(Cl)cc2)n1`, which inhibition is on record?
**A.** 1%

**Q.** With `CCCCCCCN1CC[C@@H](CCCc2ccnc3ccc(OCCCCN=C(N)NO)cc23)[C@@H](CC)C1` as the molecule, how does the inhibition read?
**A.** 2%

**Q.** `COc1cc(CCN(C)Cc2ccc(OC)c(OC)c2)ccc1NC(=O)c1cccc2c(=O)c3cccc(F)c3[nH]c12` was tested. Which inhibition did it give?
**A.** 0%

**Q.** Which inhibition does the source give for `COc1ccc2nccc([C@@H](O)CN3CCC(NC[C@H](Cc4ccccc4)NC(=O)OC(C)(C)C)CC3)c2c1` here?
**A.** 6%

**Q.** With `CC(=O)NCCNc1nccc(N2CCc3ncnc(Nc4ccc(OCc5cccc(F)c5)c(Cl)c4)c3C2)n1` as the molecule, how does the inhibition read?
**A.** 5%

**Q.** With `Cc1cc(N)c2cc(NC(=O)CCC(=O)Nc3ccc4nc(C)cc(N)c4c3)ccc2n1` as the molecule, how does the inhibition read?
**A.** 1%

**Q.** For `COc1cc(CNCCC(C)C)ccc1OCc1cccc(COc2ccc(CNCCC(C)C)cc2OC)c1`, which inhibition is on record?
**A.** 6%

**Q.** With `O=C(/C=C/c1ccc(Cl)c(Cl)c1)NCCCCCCN1CCCN(C(=O)Nc2ccc(C(F)(F)F)cc2)CC1` as the molecule, how does the inhibition read?
**A.** -8%
